Results published in ChEMBL document CHEMBL3988442, “University of Dundee, Small-Polar-MMV Screening Library” (2021).
Screen size: about 69,000 compounds; about 1,000 (1.4%) showed an effect of 50% or more. The list comes from a sample in which strong results are over-represented; it also holds similar structures and randomly drawn compounds.

System: Leishmania donovani
Experiment: Leishmania intramacrophage assay
Type: functional, organism-based
Set-up: scale not given: in the data most compounds retested in dose-response had high values

Row | SMILES | Percent Effect (30.3 µM, […]) [%] | Percent Effect (30 µM, 30.03 µM) [%]
1 | COCCN1CC[C@@H]2OC[C@H](C(=O)N(C)Cc3ccccn3)C[C@@H]2C1 | 34.37 | –
2 | CC(C)Cc1cc(CC2(NCc3ccccc3Cl)COC2)no1 | 8.785 | –
3 | CNC(=O)c1cc2c(nc1NCC1CC1)CCNCC2 | -29.9 | –
4 | COc1ccc(CN2C[C@@H](CN(C)C)[C@@H](CO)C2)c(Cl)c1OC | 52.59 | –
5 | Cc1ccccc1C(CNc1ncnc2c1CCNCC2)N(C)C (stereo not drawn) | -7.029 | –
6 | CC(=O)N1CCC2(CC1)CC(C(C)C)=NO2 | -2.802 | –
7 | CCN(CC)C(=O)c1nnn(Cc2ccccc2)c1OC | – | -25.11
8 | CCCc1noc(C2CC(=O)N(Cc3ccccc3)C2)n1 (stereo not drawn) | 62.8 | –
9 | CO[C@@H]1CO[C@@]2(CCCN(Cc3nc(C)cs3)C2)C1.O=C(O)C(F)(F)F | 100.6 | –
10 | Cc1ccccc1CC1(CO)CCCN(c2ncnc3sccc23)C1 (stereo not drawn) | 67.14 | –
11 | O=C1CCOC[C@]2(CN(Cc3ccccc3)C[C@H]2c2ccccc2)N1 | -10.32 | –
12 | COc1ccc2c(c1)OCC(Cc1ccc(C)nc1N)C2 (stereo not drawn) | -0.8362 | –
13 | COC(=O)C(C)N1CCCc2cc(OC)ccc2C1 (stereo not drawn) | 8.236 | –
14 | Cc1ccc(CC(=O)NCC(O)c2ccc(Cl)cc2Cl)cn1 (stereo not drawn) | -16.89 | –
15 | CO[C@H]1[C@@H]2CC[C@H]1CN(c1nc(C)nc3ccsc13)C2 | 34.92 | –
16 | CCCc1ccc(C(C)Nc2ncnc3c2CCNC3)cc1 (stereo not drawn) | 81.31 | –
17 | O=C(NCC1CC1)Nc1cccc(N2CCN(CC3CC3)CC2)c1 | – | -6.352
18 | CC(NCc1ccc(OCC(N)=O)cc1)c1ccc(Cl)cc1.Cl (stereo not drawn) | 32.34 | –
19 | COc1ccc(CN2CC[C@@H](O)[C@@H]2Cc2ccccc2)cc1.O=C(O)C(F)(F)F | – | -18.25
20 | CCc1cc(N2CCC(NCCc3nc(C)c(C)s3)CC2)nc(C)n1 | 22.72 | –
21 | Cc1ccc(C(=O)N(CC2CCCO2)c2ccncc2)o1 (stereo not drawn) | 23.81 | –
22 | COc1ccc(CN2C[C@@H](CN(C)C)[C@@H](CO)C2)cc1CN1CCCC1 | 7.971 | –
23 | COc1ccccc1C1(CNc2snc(Cl)c2C#N)CCCC1 | 7.398 | –
24 | CC(O)CN1CCN(C(=O)c2ccc3c(c2)COC3)CC1 (stereo not drawn) | – | 9.428
25 | O=C1CC[C@H](C(=O)N(CCc2ccccc2)C2CCOC2)N1 (stereo partly drawn) | 6.545 | –
26 | O=C([C@@H]1CCCO1)N1CCOCC2(CCN(Cc3cccnc3)C2)C1 (stereo partly drawn) | 28.44 | –
27 | Cc1n[nH]c(SCCNC2CCN(c3nc4ccccc4s3)CC2)n1 | 6.253 | –

Row | SMILES | Percent Effect (30.3 µM, […]) [%] | Percent Effect (30 µM, 30.03 µM) [%]
28 | CCc1ncnc2c1CCN(CC(=O)N(C)C)CC2.O=C(O)C(F)(F)F | 4.143 | –
29 | O=C(c1csc(-c2ccc(C(F)(F)F)cc2)n1)N1CCCNCC1 | 53.12 | –
30 | CCOc1ccc(C(C)Nc2ncnc3c2CCNC3)cc1OCC (stereo not drawn) | 19.33 | –
31 | COc1cccc2c1OCC(CNc1cc(N)nc(SC)n1)C2 (stereo not drawn) | 21.08 | –
32 | CCNc1ncc(-c2cc(-c3ccn(C)c3)nc(N)c2C#N)cn1 | -7.222 | –
33 | Cc1csc(CCCNC(=O)NC2CC(=O)N(C(C)(C)C)C2)n1 (stereo not drawn) | 22.59 | –
34 | c1ccc(Oc2ccc(OC34CCCN(CC3)C4)cc2)cc1 (stereo not drawn) | 89.06 | –
35 | Cc1cc(C(=O)NCc2cccnc2N2CCCC(O)C2)c(C)o1 (stereo not drawn) | 26.29 | –
36 | COCC1c2c(cnn2C)CCN1C(=O)c1cscn1.O=C(O)C(F)(F)F (stereo not drawn) | 23.63 | –
37 | O=C(c1cccnc1O)N1CCCN(c2cccnn2)CC1 | 3.038 | –
38 | COc1cccc(-c2cccc(N3CCC(N[C@@H]4CCOC4)CC3)c2)c1 | 96 | –
39 | COc1ncc(-c2cc(-c3ccn(C)c3)nc(N)c2C#N)cn1 | 4.864 | –
40 | Cn1cncc1CN1CCCC1c1cncc(Oc2ccc(F)cc2)n1 (stereo not drawn) | 23.83 | –
41 | O=c1[nH]ncc(NCCOc2ccc3c(c2)CCC3)c1Cl | 53.95 | –
42 | CCc1nncn1CCNC(=O)Nc1ccc(OC)c(C)c1 | 5.132 | –
43 | O=C(Cc1ccccc1)NC[C@H]1Cn2ccnc2CO1 | 5.132 | –
44 | CCC(C)Oc1ccc(CNCCNS(C)(=O)=O)cc1Cl (stereo not drawn) | 32.76 | –
45 | Cc1nc(S(=O)(=O)CCn2cccn2)n(C2CCCCC2)c1C | 21.76 | –
46 | CCn1nccc1CN(C)C(=O)Cn1nc(C)c(C)c1C | 6.99 | –
47 | Cc1cc2nc(C(C)C)cc(N3CCC(O)CC3)n2n1 | 27.64 | –
48 | O=C1CC(c2cccnc2)c2c(c(C(=O)O)cn2-c2ccc(Cl)cc2)N1 (stereo not drawn) | 19.15 | –
49 | Cc1cc(C(=O)N2CCCC2c2nnc3n2CCCCC3)on1 (stereo not drawn) | 34.8 | –
50 | Cc1c(CNCc2nn(-c3ccccc3)c3c2CCC3)cc(C#N)n1C | 49.86 | –
51 | CNS(=O)(=O)c1ccc(CNC(=O)N(C)CC(C)C)cc1 | 72.03 | –
52 | CC(C)c1nc(C(=O)N2C[C@H]3CC[C@@H]2CN(C2CCOCC2)C3)cs1 | 12.76 | –
53 | CCn1nccc1CN(C)C(=O)Cn1cc2c(n1)c(C)nn2CC | 72.98 | –
